Assay outcomes as filed in PubChem.
D1 PAM: potentiators of human D1 dopamine receptor | HEK293 TREx D1 cells, calcium flux, dopamine EC20 potentiation | potentiation, % at 10 µM | 360,000 compounds, 0.036% hits; in the data active = potentiation above about 30%; note: 0% is about no effect
D3 ag: agonists of human D3 dopamine receptor | P35462 | D3R DiscoveRx beta-arrestin cells, luminescence, 90 min | max activation, % | 410,000 compounds, 0.58% hits; in the data active = max activation above about 30%; note: 0% is about no effect
Target sequence (P35462 whole entry, looked up): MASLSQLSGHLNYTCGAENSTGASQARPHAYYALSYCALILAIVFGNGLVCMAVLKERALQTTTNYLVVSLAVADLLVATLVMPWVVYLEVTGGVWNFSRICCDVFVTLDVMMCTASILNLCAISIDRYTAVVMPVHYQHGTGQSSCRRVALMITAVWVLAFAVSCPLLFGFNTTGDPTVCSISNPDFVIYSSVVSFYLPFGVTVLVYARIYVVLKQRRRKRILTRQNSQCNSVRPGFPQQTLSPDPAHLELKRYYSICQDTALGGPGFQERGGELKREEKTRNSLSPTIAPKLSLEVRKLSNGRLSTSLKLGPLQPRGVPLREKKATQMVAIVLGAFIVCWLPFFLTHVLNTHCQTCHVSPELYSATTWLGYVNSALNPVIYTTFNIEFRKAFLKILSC
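Agonist mode: compounds and dopamine controls were applied to plated cells for 90 min at 37 degrees C after an overnight attachment at 1500 cells/well. Luminescent read-out followed 30 - 60 minutes at room temperature with DiscoveRx detection reagent.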
D3 antag: blocks the human D3 dopamine receptor. P35462. D3R cells, DiscoveRx beta-arrestin luminescence, antagonist mode; stronger effect = lower value. max response, negative = inhibition, %. 360,000 compounds, 2.5% hits. AID 652054; in the data active = max response below about -50%; inconclusive = no clear call, values can overlap the other calls; note: % is set by controls: 0 for no effect and ±100 for the full control effect
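Cells plated overnight at 1500 cells/well, then exposed to library compounds with dopamine controls for 90 minutes at 37 degrees C. DiscoveRx reagent added for 30–60 minutes at room temperature; luminescence read, quantitative HTS format.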
D1 antagonist: antagonists of human D1 dopamine receptor. P21728. HEK293 TREx D1 cells, calcium flux, dopamine EC80; stronger effect = lower value. activity change, negative = inhibition, % at 10 µM. 360,000 compounds, 3.2% hits. AID 504652; in the data active = activity change below about -30%; note: % is set by controls: 0 for no effect and ±100 for the full control effect
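Kinetic fluorescence of a calcium dye serves as the read-out. D1-expressing Hek293 Trex cells, induced overnight at 30 C, are exposed to compound for 180 s before an EC80 dopamine addition, then read 180 s further.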
D1 ag: activates the human D1 dopamine receptor | P21728 | HEK293 T-REx D1 cells, calcium flux, agonist mode | activation, % at 2 µM | 360,000 compounds, 1% hits | AID 504660; in the data active = activation above about 30%; note: 0% is about no effect
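Agonism was scored from calcium flux recorded over 180 s (1 read/s) after pintool compound addition, following a 10-cycle baseline. Cells were inducible force-coupled HEK293 TREx D1, plated overnight at 30 C and loaded with no-wash calcium dye.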
BCR signal inh: blocks chronic active B-cell receptor signaling. ABC-DLBCL IkBa-CBG/CBR reporter, luminescence ratio, 4 h. Potency, µM (titrated, usually from 46.1 µM), without a hit: top-dose activity change, negative = inhibition, usual class: inhibitors. 340,000 compounds, 0.05% hits; active = well fitted inhibition curve with a large enough effect in the signal ratio, with a control signal flat, not every such curve was filed as active; inconclusive = small, poorly fitted or top-dose-only effect, or effect the other way, or a change in a side signal; the % refers to the signal ratio;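 note: potency is the fitted concentration of half-maximal effect; plate controls were basal doxycycline-induced cells for no effect and cells given 10 µM MG132 for full effect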
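TMD8 human ABC-DLBCL cells with doxycycline-inducible IκBα–green luciferase fusion and unfused red luciferase, in 0.5% FBS medium; compounds up to 46 uM, 4 h at 37C. Green/red luminescence ratio, filter-overlap corrected, fitted to concentration-response curves.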
Starred values were filed as active, the others as inactive; ? = inconclusive; . = no result given; ! = not confirmed by another sample. Most compounds without a hit are left out; they make up all but 6% or so of the library.

SMILES	D1 PAM	D3 ag	D3 antag	D1 antagonist	D1 ag	BCR signal inh
COC(=O)c1ccc(COc2ccc(/C=N/N3CCN(C)CC3)cc2)cc1	-2.5	0.0	13.6	6.3	5.8	7.5%
COc1ccc(NC(=O)c2cc(-c3cc(F)ccc3OC)n[nH]2)c(C)c1	.	-8.4	-51.2*	.	.	.
CC(C)CC(N)c1csc(Nc2ncccn2)n1 (configuration not stated)	.	-2.2	0.0	.	.	.
C/C=C\C=C/C(=O)Nc1cccc(C2=NOC3(C2)C[C@@H](C(N)=O)N(C(=O)c2ccc(Cl)cc2)C3)c1 (some centres not stated)	-2.2	2.0	22.1	-30.0*	3.4	-23.1%
Cc1cc(NC(=O)CSc2nc3cc4c(cc3c(=O)n2CCc2ccccc2)OCO4)no1	1.2	1.6	-53.0*	20.5	-0.2	?
CC(=O)Oc1ccc(Cn2c(C)c(C(=O)NCc3cccc(C(F)(F)F)c3)sc2=O)cc1	.	3.3	-4.9	.	.	.
Cc1cccc(N(C)C(=O)CCS(=O)(=O)c2ccc3c(c2)n(C)c(=O)c(=O)n3C)c1	-4.7	4.3	.	-31.9*	-0.7	.
Cc1ccc(NC(=O)/C=C/C(=O)O)c([N+](=O)[O-])c1	-7.8	4.9	8.1	7.1	0.5	-5.5%
CCc1nc2ccc(C(=O)NCc3cccs3)cn2c1N(C)Cc1nccs1	.	-6.6	-21.4	.	.	.
COc1ccc(CNCc2cccc3ccccc23)cc1	-4.1	-7.9	-60.0*	15.2	14.3	?
COc1ccc(/C=C(/NC(=O)c2ccccc2)C(=O)N2CCCCC2)cc1OC	4.3	-6.7	-12.0	-0.4	72.1*	?
CCOC(=O)c1cc(C#N)c(N2CCN(C)CC2)nc1-c1ccccc1	-1.8	-22.8	-69.4*	9.9	-0.6	0.4%
COc1cc(OC)c(Nc2ncnc3onc(-c4cccc(Cl)c4)c23)cc1Cl	-1.4	6.0	.	3.8	1.1	.
CN1CCN(c2cc(N3CCc4ccccc4C3)c(F)cc2[N+](=O)[O-])CC1	-16.9	-21.6	-61.1*	-54.0*	8.1	?
COc1cc2c(cc1OC)CN(Cc1ccc(OC)c(C)c1OC)CC2	-2.5	-7.3	-76.9*	-2.0	6.9	16.8%
Cc1onc(-c2c(F)cccc2Cl)c1C(=O)N1CCc2ccccc21	4.8	33.8*	7.1	3.5	1.1	7.1%
Clc1ccc2[nH]c3c(N4CCC5(CC4)OCCO5)ncnc3c2c1	-3.6	1.2	33.9	-35.0*	9.2	-0.2%
O=C1C=C(C#Cc2ccc(Oc3ccccc3)cc2)C[C@@H](c2ccc(F)cc2)C1	.	0.4	0.0	.	.	.
O=C(CCBr)N1CCN(C(=O)CCBr)CC1	.	-18.6	.	.	.	.
CCSc1nc(-c2ccc(OC)cc2)nc2c1Cc1c(CO)cnc(C)c1O2	-2.0	2.8	.	-4.0	1.1	.
NC(c1csc(NC(=O)Nc2ccccc2Cl)n1)C1CCCCC1 (configuration not stated)	.	58.4*	-27.6	.	.	.
O=C(NCCCN1CCOCC1)c1ccc(Br)s1	4.6	-10.4	34.7	4.1	1.6	-2.5%
CN1CCN(C2Cc3ccccc3Sc3cc(C(F)(F)F)ccc32)CC1 (configuration not stated)	.	-17.6	-96.0*	.	.	.
Cc1ccc(SCc2nc(N)nc(Nc3ccccc3C)n2)c(C)c1	-0.1	0.3	23.2	9.9	5.9	-0.6%
CN(C)c1ccc(/C=C(\C#N)C(=O)NCc2ccco2)cc1	-7.7	.	.	-3.5	35.1*	7.4%
SMILES	D1 PAM	D3 ag	D3 antag	D1 antagonist	D1 ag	BCR signal inh
COc1ccc(CCNC(=O)C2CCN(Cc3nc(-c4ccccc4C)oc3C)CC2)cc1OC	-6.5	-35.1	?	-40.1*	37.5*	?
COc1ccc(Cl)cc1NC(=O)C(C)n1c(=O)cc(C(F)(F)F)c2c(C)nn(C)c21 (configuration not stated)	-0.8	-2.8	.	26.1	5.2	.
Cc1cc2oc(=O)cc(CN3CCC(C)CC3)c2cc1Cl	-7.5	-4.0	-51.5*	2.9	1.3	-1.4%
COc1ccccc1C(=O)Nc1cccc(OCc2cc(=O)n3ccccc3n2)c1	-4.5	-18.6	.	-13.6	-0.3	.
CCCCc1nn2c(=O)cc(COC(=O)c3cccc(NC(=O)c4cccs4)c3)nc2s1	1.1	-4.6	.	0.5	-0.4	.
Cc1nc2cc(-c3cccc(F)c3)nn2c(C)c1CCC(=O)NC(C)CCc1ccco1 (configuration not stated)	.	-1.9	-22.4	-35.1*	5.2	?
O=C(O)c1cc(N=Nc2c(O)ccc3ccccc23)cc(C(=O)O)c1	5.7	0.1	-4.9	-2.1	2.5	6.1%
Nc1sccc1C(=O)NCCN1CCOCC1	.	-8.1	-21.6	.	.	.
Cc1nn(C)c2c1c(C(F)(F)F)cc(=O)n2C(C)C(=O)NCCc1ccccc1 (configuration not stated)	-3.9	-8.5	.	17.8	-0.5	.
Cc1[nH]c2ccccc2c1C(O)CN1CCN(c2cccc(C(F)(F)F)c2)CC1 (configuration not stated)	-14.5	-9.6	-74.1*	-59.3*	31.2*	?
COc1ccc(CNCc2ccccc2C(F)(F)F)cc1	-8.7	-9.7	-10.9	24.6	3.0	-2.8%
CCc1ccccc1NC(=O)c1ccc2c(c1)nnn2C1CCCC1	0.5	-9.1	.	-30.5*	4.5	.
CCOc1ccc(NC(=O)Cn2c(=O)n(CCCC(=O)NCCc3ccc(Cl)cc3)c(=O)c3ccccc32)cc1	-0.8	0.1	.	11.9	0.3	-1.6%
N#Cc1cc(C(=O)c2cc(F)ccc2O)cn(Cc2ccccc2)c1=O	-12.6	0.4	3.3	-32.7*	20.6	-1.4%
Cc1[nH]c2ccccc2c1C(=O)C(=O)N1CC(C)OC(C)C1 (configuration not stated)	1.1	1.6	14.6	1.1	1.2	-0.8%
COc1ccc(NC(=O)CNC(=O)Cn2ccc3ccccc3c2=O)cc1OC	-0.5	-7.3	.	1.0	3.2	.
O=C(Nc1cccnc1)c1ccc(CN2CCc3ccccc3C2)cc1	-1.8	-13.2	-74.0*	4.2	4.3	1.5%
O=C(NCc1ccccn1)NC12CC3CC(CC(C3)C1)C2	-4.5	0.8	13.6	-82.3*	2.4	?
